We go through 29 molecules from PubChem BioAssay (NCI).

About 83,000 compounds went through this panel and 20% of them were active in at least one assay; those are over-represented in the sample as a whole.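 Percent growth is the endpoint: 0 to 100 indicates growth inhibition (40 means 60% inhibition), 0 means no net growth, and negative values indicate cell death.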 Active and inactive are the calls of the source. Rule for the calls: active = growth percent below 10; inactive = the rest.

The test system of the assay is HL-60(TB) leukemia. The assay is described as follows: NCI-60 one-dose screen, 48 h (100 = growth as untreated, 0 = no growth, -100 = all killed). The settings on record: 10 µM unless noted.
As for `COc1ccc(/C=N/Nc2cc(=O)[nH]c3ccc(Cl)cc23)cc1`, the growth is 45.3% (inactive).
Turning to `CCOc1ccccc1Cn1ccnc1CCc1c(Cl)c(O)cc(O)c1C(=O)OC`, the growth is 106% (inactive).
In the case of `CCOC(=O)CC[C@H](NC(=O)c1ccc(N(C)Cc2cnc3nc(N)nc(N)c3n2)c2ccccc12)C(=O)OCC`, the growth was 20.7% (inactive).
The same measure for `C=CCN(CC=C)C(=O)[C@H](CC)[C@@H]1CC[C@@H](C)[C@@H]([C@H](C)[C@@H](O)[C@@H](C)C(=O)[C@H](CC)C2O[C@]3(C=CC(=O)[C@]4(CC[C@@](C)([C@H]5CC[C@](O)(CC)[C@H](C)O5)O4)O3)[C@H](C)C[C@@H]2C)O1` (some centres undefined): -25.2% (active).
As for `O=C(O)C(C(=O)O)c1cccc2ccccc12`, the figure is 98.6% (inactive); as for `S=C=Nc1ccc2ccccc2c1`, 91.7% (inactive).
As to `CC(C)CCCCCOC(=O)c1ccccc1SSc1ccccc1C(=O)OCCCCCC(C)C`, the growth was 82.2% (inactive).
Consider `COc1ccc(-c2nc(SCC(=O)Nc3nc4ccc(C)cc4s3)[nH]c(=O)c2C#N)cc1OC`, for which the growth is 105% (inactive).
As for `COc1ccc(N)c(-c2cc3c(c4c2[nH]c2ccc(OC)cc24)CCCC3)c1`, the figure is 78.8% (inactive).
Turning to `COc1ccc2c(c1)c(-c1nc(-c3cn(C)c4ncccc34)cs1)cn2CCN`, the growth was 55.7% (inactive).
In the case of `COc1cc2c(cc1O)c(=O)n(CCN(C)C)c1c3cc4c(cc3ncc21)OCO4`, the growth is -29.2% (active).
Take `CNC(=O)c1cc(Oc2ccc3c(c2)sc2nc(-c4cc(C(F)(F)F)cc(C(F)(F)F)c4)cn23)ccn1`: the growth is 45.7% (inactive).
As for `O=C1/C(=C/c2ccc([N+](=O)[O-])s2)Oc2ccc(Br)cc21`, the figure is -22.3% (active); as for `CCOC(=O)CCCCCCCCC(=O)OCC`, 97.4% (inactive).
Regarding `CCCCCCCC1(C)NC(=O)NC1=O` (centres undefined), the growth is 100% (inactive).
As for `Cn1ccnc1C(=O)/C=C/c1ccc(C(=O)Nc2ccccc2F)cc1`, the growth is 5.22% (active).
For the molecule `O=c1[nH]c(Nc2ccc(S(=O)(=O)O)cc2)nc2nc(Nc3ccc(NC(=S)Nc4ccccc4)cc3)nc(-c3ccc(O)cc3O)c12`, the growth was 120% (inactive).
For the molecule `Cc1ccc(NC(=O)c2[nH]c(SCCN(C)C)nc2-c2ccc(F)cc2)cc1C#Cc1cnc2cccnn12`, the growth was -54.9% (active).
For the molecule `CCN(CC)CC(C)Nc1ccc([N+](=O)[O-])c2sc3ccccc3c(=O)c12` (centres undefined), the growth is -26.2% (active).
With `CCNC(=O)Oc1ccc(/C(=C(/CC)Cc2ccccc2)c2ccc(OCCN3CCOCC3)cc2)cc1`, the growth is 5.28% (active).
As for `CCCCCOC(=O)c1c(C)[nH]c(/C=C2\N=C(c3ccc[nH]3)C=C2OC)c1C`, the growth was -14.7% (active).
As for `CC(=O)O[C@H]1Cc2c([nH]c3ccccc23)[C@@H](c2ccc(Cl)cc2)N1C(=O)CCNC(C)(C)C`, the figure is 16.6% (inactive).
For `CNCc1ccccc1CN(CC(=O)Nc1ccc2c(c1)CC1(C2)C(=O)Nc2ncccc21)C(=O)C(C)(C)C` (centres undefined), the growth is 100% (inactive).
As for `CSCC[C@@H]1C(=O)N(C)[C@H](C(C)(C)C)N1C(=O)c1ccccc1`, the growth is 110% (inactive).
The same measure for `CCC(=O)N1C/C(=C/c2ccc(OC)cc2)C(=O)/C(=C/c2ccc(OC)cc2)C1`: 25.1% (inactive).
The same measure for `COc1ccc(-c2cc(/C=C/C(=O)c3ccc(N)cc3)[nH]n2)cc1`: -23% (active); for `[2H]C([2H])([2H])Oc1ccc(/C=C/C(=O)/C=C(/C=C/c2ccc(OC([2H])([2H])[2H])c(OC([2H])([2H])[2H])c2OC([2H])([2H])[2H])OB(F)F)c(OC([2H])([2H])[2H])c1OC([2H])([2H])[2H]`: 52.3% (inactive); for `COc1ccc2c(c1)C(=O)/C(=C/c1ccc(O)cc1)O2`: 59.4% (inactive).
In the case of `COc1cc2c(cc1O)C(=O)CCCC2`, the growth is 90.3% (inactive).
